From the supplement of paper PMC3545927 come the findings set out here.

The list shows a part of the results. The hit rate among all sequences tested is not known here.

The target in this assay is furin, P09958. Kind of assay: furin cleavage Z-score vs untreated control; higher = more cleavage, active = 3.5 or more, inactive = 1 or less, 8 variable residues between constant flanks. Put shortly:
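Read counts from sequencing released DNA gave abundance for each bead-bound 8-mer peptide–cDNA fusion cut by purified furin over 7.5, 15 or 30 min. The cleavage Z-score compares log counts with furin-free reactions after lowess adjustment and median absolute deviation scaling.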
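Note: purified furin at 1:10 enzyme:substrate in 50 mM HEPES pH 7.5.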

Sequence of furin, P09958 (P09958 whole entry, the tested form may be a part): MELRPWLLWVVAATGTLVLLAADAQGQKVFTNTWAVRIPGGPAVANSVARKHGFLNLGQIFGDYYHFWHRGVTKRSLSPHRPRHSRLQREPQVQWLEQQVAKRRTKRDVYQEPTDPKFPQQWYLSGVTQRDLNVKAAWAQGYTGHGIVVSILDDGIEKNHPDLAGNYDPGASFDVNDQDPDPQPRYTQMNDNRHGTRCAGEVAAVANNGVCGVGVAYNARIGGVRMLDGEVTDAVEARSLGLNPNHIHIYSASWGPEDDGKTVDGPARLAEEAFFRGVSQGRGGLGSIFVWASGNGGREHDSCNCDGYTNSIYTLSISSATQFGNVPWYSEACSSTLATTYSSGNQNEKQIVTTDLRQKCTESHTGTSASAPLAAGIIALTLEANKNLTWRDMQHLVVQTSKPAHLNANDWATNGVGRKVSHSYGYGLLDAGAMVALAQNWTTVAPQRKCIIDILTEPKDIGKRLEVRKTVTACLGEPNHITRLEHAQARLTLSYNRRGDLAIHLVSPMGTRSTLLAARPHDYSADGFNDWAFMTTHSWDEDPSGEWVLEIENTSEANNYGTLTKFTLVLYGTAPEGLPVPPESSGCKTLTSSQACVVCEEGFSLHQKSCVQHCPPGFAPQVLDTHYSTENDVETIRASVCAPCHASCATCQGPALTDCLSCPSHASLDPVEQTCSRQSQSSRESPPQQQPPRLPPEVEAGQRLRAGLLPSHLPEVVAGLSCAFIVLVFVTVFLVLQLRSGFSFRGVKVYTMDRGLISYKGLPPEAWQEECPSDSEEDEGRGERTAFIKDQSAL

B1: HC607 (peptide)
chain: CALAVFGPLWAGNASASA
Regarding B1, the “furin cleavage Z-score” value is, setting by setting: (7.5 min) 0.672 (inactive); (15 min) 0.344 (inactive); (30 min) 1.61.

B2: HC245 (peptide)
chain: CALPGCSFSIAGNASASA
On to B2, for which the “furin cleavage Z-score” value by setting is: (7.5 min) -0.725 (inactive); (15 min) 0.0221 (inactive); (30 min) 1.53.

B3: HC2252 (peptide)
chain: CAEVVTSTWEAGNASASA
Take B3: the “furin cleavage Z-score” value is, setting by setting: (7.5 min) 1.19; (15 min) 1.24; (30 min) -0.113 (inactive).

B4: HC1934 (peptide)
chain: CATTPCSGSKAGNASASA
For B4, the “furin cleavage Z-score” value runs as follows: (7.5 min) -0.794 (inactive); (15 min) 0.477 (inactive); (30 min) -0.455 (inactive).

B5: HC259 (peptide)
chain: CASTGLYHVTAGNASASA
As to B5, the “furin cleavage Z-score” value was 1.56 (7.5 min), 0.496 (inactive) (15 min) and -0.862 (inactive) (30 min).

B6: HC1745 (peptide)
chain: CAMEECSQLLAGNASASA
Turning to B6, the “furin cleavage Z-score” value (7.5 min) is 0.641 (inactive), the “furin cleavage Z-score” value (15 min) amounted to 1.59 and the “furin cleavage Z-score” value (30 min) stood at 1.09.

B7: HC431 (peptide)
chain: CANTRPPLGNAGNASASA
Regarding B7, the “furin cleavage Z-score” value by setting is: (7.5 min) -0.78 (inactive); (15 min) -0.196 (inactive); (30 min) 0.451 (inactive).

B8: HC2269 (peptide)
chain: CAYLEVVTSTAGNASASA
With B8, the “furin cleavage Z-score” value by setting is: (7.5 min) 1.41; (15 min) 0.163 (inactive); (30 min) 0.356 (inactive).

B9: HC663 (peptide)
chain: CARRGREILLAGNASASA
For B9, the “furin cleavage Z-score” value is, setting by setting: (7.5 min) 2.14; (15 min) 3.52 (active); (30 min) 5.12 (active).

B10: FS-2772 (peptide)
chain: CARRARVVHMAGNASASA
On to B10, for which the “furin cleavage Z-score” value is, setting by setting: (7.5 min) -0.133 (inactive); (15 min) -2.18 (inactive); (30 min) -0.247 (inactive).

B11: FS-2770 (peptide)
chain: CARRARSLALAGNASASA
Regarding B11, the “furin cleavage Z-score” value (7.5 min) was 4.92 (active), the “furin cleavage Z-score” value (15 min) is 6.9 (active) and the “furin cleavage Z-score” value (30 min) is 6.89 (active).

B12: FS-1832 (peptide)
chain: CARPQRSACHAGNASASA
B12: the “furin cleavage Z-score” value is -0.244 (inactive) (7.5 min), 1.03 (15 min) and 2.47 (30 min).

B13: FS-2774 (peptide)
chain: CARRGRSRSRAGNASASA
With B13, the “furin cleavage Z-score” value reads like this: (7.5 min) -0.725 (inactive); (15 min) -0.261 (inactive); (30 min) -0.331 (inactive).

B14: FS-2773 (peptide)
chain: CARRGRFKGLAGNASASA
For B14, the “furin cleavage Z-score” value was -2.35 (inactive) (7.5 min), 0.257 (inactive) (15 min) and -0.0126 (inactive) (30 min).

B15: FS-2177 (peptide)
chain: CARRARFLHEAGNASASA
B15: the “furin cleavage Z-score” value runs as follows: (7.5 min) 0.34 (inactive); (15 min) 2.97; (30 min) 5.38 (active).

B16: FS-2358 (peptide)
chain: CARPRRETCHAGNASASA
For B16, the “furin cleavage Z-score” value is, setting by setting: (7.5 min) 7.06 (active); (15 min) 6.02 (active); (30 min) 6.63 (active).

B17: HC513 (peptide)
chain: CAVGSSIASWAGNASASA
Turning to B17, the “furin cleavage Z-score” value is, setting by setting: (7.5 min) 1.24; (15 min) 0.758 (inactive); (30 min) 1.42.

B18: HC2204 (peptide)
chain: CAEVVTSIWVAGNASASA
Take B18: the “furin cleavage Z-score” value reads like this: (7.5 min) -1.22 (inactive); (15 min) -0.886 (inactive); (30 min) -0.589 (inactive).

B19: HC694 (peptide)
chain: CAQTFLATCIAGNASASA
Consider B19, for which the “furin cleavage Z-score” value reads like this: (7.5 min) -1.16 (inactive); (15 min) 1.03; (30 min) 0.494 (inactive).

B20: HC154 (peptide)
chain: CAEVVTCTWVAGNASASA
Consider B20, for which the “furin cleavage Z-score” value reads like this: (7.5 min) 0.26 (inactive); (15 min) 0.377 (inactive); (30 min) 0.00628 (inactive).

B21: HC1041 (peptide)
chain: CAWAKHMWNFAGNASASA
Turning to B21, the “furin cleavage Z-score” value is, setting by setting: (7.5 min) 2.37; (15 min) 1.51; (30 min) -0.0839 (inactive).

B22: FS-2592 (peptide)
chain: CARRARFVSKAGNASASA
For B22, the “furin cleavage Z-score” value was 1.79 (7.5 min), 3.6 (active) (15 min) and 4.51 (active) (30 min).

B23: FS-1773 (peptide)
chain: CARRARVVWCAGNASASA
B23: the “furin cleavage Z-score” value (7.5 min) was -0.495 (inactive), the “furin cleavage Z-score” value (15 min) is -0.908 (inactive) and the “furin cleavage Z-score” value (30 min) was -1.05 (inactive).

B24: FS-3044 (peptide)
chain: CARQSRAPSKAGNASASA
As for B24, the “furin cleavage Z-score” value is -0.34 (inactive) (7.5 min), -1.03 (inactive) (15 min) and 0.0856 (inactive) (30 min).

B25: HC1514 (peptide)
chain: CATSCGNTLTAGNASASA
In the case of B25, the “furin cleavage Z-score” value by setting is: (7.5 min) 0.831 (inactive); (15 min) -1.07 (inactive); (30 min) 0.652 (inactive).

B26: FS-828 (peptide)
chain: CALSSRTARSAGNASASA
For the sequence B26, the “furin cleavage Z-score” value is 10.9 (active) (7.5 min), 12.5 (active) (15 min) and 10.5 (active) (30 min).

B27: FS-273 (peptide)
chain: CALSSREARVAGNASASA
As for B27, the “furin cleavage Z-score” value is 0.397 (inactive) (7.5 min), 1.38 (15 min) and -0.0178 (inactive) (30 min).

B28: FS-1380 (peptide)
chain: CAPFSRVPRKAGNASASA
With B28, the “furin cleavage Z-score” value (7.5 min) was 4.53 (active), the “furin cleavage Z-score” value (15 min) was 5.54 (active) and the “furin cleavage Z-score” value (30 min) is 7.08 (active).

B29: FS-1103 (peptide)
chain: CAVSGRVPRSAGNASASA
On to B29, for which the “furin cleavage Z-score” value by setting is: (7.5 min) 8.22 (active); (15 min) 7.59 (active); (30 min) 5.91 (active).

B30: FS-616 (peptide)
chain: CALSSRVPRSAGNASASA
Consider B30, for which the “furin cleavage Z-score” value was 10.7 (active) (7.5 min), 10.8 (active) (15 min) and 8.57 (active) (30 min).

B31: HC1389 (peptide)
chain: CAVYSTTSRSAGNASASA
For the sequence B31, the “furin cleavage Z-score” value was 0.122 (inactive) (7.5 min), -0.119 (inactive) (15 min) and -0.531 (inactive) (30 min).

B32: FS-2542 (peptide)
chain: CAPFPRDVGKAGNASASA
Consider B32, for which the “furin cleavage Z-score” value by setting is: (7.5 min) 0.749 (inactive); (15 min) 0.654 (inactive); (30 min) -0.494 (inactive).

B33: FS-1426 (peptide)
chain: CATSNRQPRKAGNASASA
In the case of B33, the “furin cleavage Z-score” value reads like this: (7.5 min) 0.777 (inactive); (15 min) 2.06; (30 min) 3.28.

B34: HC2130 (peptide)
chain: CAEVVVCCSMAGNASASA
Take B34: the “furin cleavage Z-score” value was 0.168 (inactive) (7.5 min), -0.257 (inactive) (15 min) and -0.566 (inactive) (30 min).

B35: FS-764 (peptide)
chain: CAESGRENRSAGNASASA
Take B35: the “furin cleavage Z-score” value is 0.222 (inactive) (7.5 min), 0.598 (inactive) (15 min) and -0.14 (inactive) (30 min).

B36: FS-688 (peptide)
chain: CALSSRHSRSAGNASASA
For B36, the “furin cleavage Z-score” value was 7.04 (active) (7.5 min), 9.83 (active) (15 min) and 7.06 (active) (30 min).

B37: FS-1435 (peptide)
chain: CAVSGRRNRSAGNASASA
Turning to B37, the “furin cleavage Z-score” value (7.5 min) is 7.11 (active), the “furin cleavage Z-score” value (15 min) is 8.52 (active) and the “furin cleavage Z-score” value (30 min) is 7.39 (active).

B38: FS-559 (peptide)
chain: CARIGRTARSAGNASASA
With B38, the “furin cleavage Z-score” value is 14.2 (active) (7.5 min), 12.8 (active) (15 min) and 11.2 (active) (30 min).

B39: HC2151 (peptide)
chain: CADVVTSTWVAGNASASA
For the sequence B39, the “furin cleavage Z-score” value by setting is: (7.5 min) 0.471 (inactive); (15 min) -0.0629 (inactive); (30 min) 0.991 (inactive).

B40: HC666 (peptide)
chain: CALLGPADGMAGNASASA
On to B40, for which the “furin cleavage Z-score” value is, setting by setting: (7.5 min) -0.849 (inactive); (15 min) -0.827 (inactive); (30 min) -0.909 (inactive).

B41: HC634 (peptide)
chain: CATYVYNHLTAGNASASA
B41: the “furin cleavage Z-score” value (7.5 min) is -0.232 (inactive), the “furin cleavage Z-score” value (15 min) was 0.658 (inactive) and the “furin cleavage Z-score” value (30 min) is 0.0846 (inactive).

B42: HC1669 (peptide)
chain: CAYEECSQHLAGNASASA
On to B42, for which the “furin cleavage Z-score” value by setting is: (7.5 min) 1.21; (15 min) 0.943 (inactive); (30 min) 2.11.
